Hits are enriched below; roughly 4.8% of the tested compounds scored in any of these assays.
hgDAF-12 ag: activates the H. glycines DAF-12 receptor ligand-binding domain. hit rate 1.8% among 370,000. activation, % at 6.8 µM. AID 687014. HEK293 GAL4-hgDAF12 UAS-luciferase reporter, agonist luminescence; normalized to butyrate control;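 active = activation above a cutoff set at the mean of all screened compounds plus 3 SD, cut at about 10% in these data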;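 also: 0% = DMSO wells and 100% = sodium butyrate wells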
DAX1 inh-1: DAX1 (NR0B1) inhibition, primary screen; HEK293T StAR-luciferase reporter, SF-1/DAX-1 repression relief; inhibition, % at 6.8 µM; hit rate 1.1% among 370,000; AID 652010;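 active = inhibition above the mean over all tested compounds plus 3 SD, cut at about 3.6% in these data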;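 also: 0% = DAX-1 cells with DMSO and 100% = cells lacking DAX-1 with DMSO; higher inhibition means more luminescence from relief of DAX-1 repression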
SMARCA2 activ: increases SMARCA2 function in MMTV reporter cells; MG213 cells, MMTV-luciferase reporter, dexamethasone, overnight; activation, % at 9.1 µM; hit rate 1% among 370,000; in the data active = activation above about 7.8%;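 also: 0% = vehicle wells and 100% = reference activator wells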
ssDAF-12 act: activates DAF-12 receptor from parasite S. stercoralis | HEK293 ssDAF-12/GRIP1 lit1-tk-luc reporter, luminescence; % of 3 µM dafachronic acid response | activation, % at 6.8 µM | hit rate 1% among 370,000 | AID 652126;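 active = activation above the mean over all tested compounds plus 3 SD, cut at about 0.9% in these data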;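 also: 0% = DMSO-only wells and 100% = 3 µM delta7-dafachronic acid wells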
hcDAF12 agonist: activates DAF-12 receptor from parasite H. contortus | HEK293 hcDAF-12 lit1-tk-luc reporter, luminescence; 0% DMSO, 100% Δ7-dafachronic acid | activation, % at 6.8 µM | hit rate 1.4% among 370,000 | AID 652067;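 active = activation above the mean of all tested compounds plus 3 SD, cut at about 5.5% in these data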;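 also: 100% = response to 3 µM Δ7-dafachronic acid high control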
DAX1 inh-2: NR0B1 (DAX1) inhibition | hit rate 0.99% among 340,000 | HEK293 Gal4-DAX1 luciferase reporter, luminescence | AID 504766 | inhibition, % at 6.75 µM | P51843;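 active = inhibition above the mean over all tested compounds plus 3 SD, cut at about 4.2% in these data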;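 also: 0% = DAX1-transfected cells with DMSO and 100% = empty-vector control cells with DMSO; inhibition shows as a rise in luminescence from relieved DAX1 repression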
hgDAF12 ag: hgDAF-12 agonism, confirmation assay; shares compounds with hgDAF-12 ag; HEK293 GAL4-hgDAF12 luciferase reporter, agonist mode; percent of butyrate response; activation, % at 6.8 µM; hit rate 80% among 3,300; AID 743050;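 active = mean activation over triplicate wells above the hit cutoff derived from the earlier primary screen, cut at about 11% in these data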;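 also: 0% = DMSO low control and 100% = 2 mM sodium butyrate high control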
LXR ag 2: counter-screen for DAF-12 agonists: agonists of human LXR-beta. AID 743051. activation, % at 6.8 µM. HEK293 Gal4-LXR luciferase reporter, 24 h. shares compounds with hgDAF-12 ag. 3,300 tested, under 10 active;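 active = mean activation of the triplicate above a set limit carried over from the primary screen, none filed active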
Target sequence (P55055 whole entry, looked up, the tested form may be a part): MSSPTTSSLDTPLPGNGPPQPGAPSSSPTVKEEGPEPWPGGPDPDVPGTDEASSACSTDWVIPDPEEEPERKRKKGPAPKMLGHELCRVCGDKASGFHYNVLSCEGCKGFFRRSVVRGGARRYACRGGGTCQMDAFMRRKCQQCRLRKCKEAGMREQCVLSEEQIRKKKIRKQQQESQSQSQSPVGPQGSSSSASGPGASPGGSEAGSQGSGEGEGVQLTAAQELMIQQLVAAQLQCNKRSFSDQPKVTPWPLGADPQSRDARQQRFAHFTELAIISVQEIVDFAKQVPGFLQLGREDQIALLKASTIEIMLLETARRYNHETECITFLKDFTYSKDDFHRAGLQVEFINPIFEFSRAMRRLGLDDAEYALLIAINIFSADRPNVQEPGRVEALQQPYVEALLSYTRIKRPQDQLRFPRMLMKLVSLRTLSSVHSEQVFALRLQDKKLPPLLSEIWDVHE
Numbers without * were called inactive.

Results for O=C(c1ccc2nc(Cc3ccccc3F)oc2c1)N1CCCC1 ?
hgDAF-12 ag: 15*; DAX1 inh-1: 3; SMARCA2 activ: 4; ssDAF-12 act: 0; hcDAF12 agonist: 5; DAX1 inh-2: 2; hgDAF12 ag: 14*; LXR ag 2: 0

What do the screens show for `Cc1ccc(/C=N/NC(=O)c2ccoc2C)s1`?
hgDAF-12 ag: 15*; DAX1 inh-1: 3; SMARCA2 activ: 2; ssDAF-12 act: 0; hcDAF12 agonist: 2; DAX1 inh-2: 1; hgDAF12 ag: 10; LXR ag 2: 1

How did O=[N+]([O-])c1cccc(OC[C@@H](O)CN2CCC(C(O)(c3ccccc3)c3ccccc3)CC2)c1 do in these assays?
hgDAF-12 ag: -2; DAX1 inh-1: 0; SMARCA2 activ: -3; ssDAF-12 act: -1; hcDAF12 agonist: -2

How did Cc1nn(-c2ccccc2)c2sc(C(=O)N3CCN(Cc4ccc(F)cc4)CC3)cc12 do in these assays?
hgDAF-12 ag: 1; DAX1 inh-1: -1; SMARCA2 activ: -6; ssDAF-12 act: -1; hcDAF12 agonist: 1

How did NS(=O)(=O)c1ccc(CCNC(=O)CSc2nc3ccsc3c(=O)n2CCCCCC(=O)O)cc1 do in these assays?
hgDAF-12 ag: 1; DAX1 inh-1: -1; SMARCA2 activ: 2; ssDAF-12 act: -1; hcDAF12 agonist: 2; DAX1 inh-2: 2

What do the screens show for `CN(C(=O)c1cccc(COc2ccc(Cl)cc2Cl)c1)c1ccccc1`?
hgDAF-12 ag: 13*; DAX1 inh-1: 1; SMARCA2 activ: 2; ssDAF-12 act: -1; hcDAF12 agonist: 2; DAX1 inh-2: -2; hgDAF12 ag: 13*; LXR ag 2: 1

How did CCCCCCCSc1nnc(-c2ccccc2N)c(=O)[nH]1 do in these assays?
hgDAF-12 ag: -1; DAX1 inh-1: 1; SMARCA2 activ: -3; ssDAF-12 act: -1; hcDAF12 agonist: 0; DAX1 inh-2: 1

What do the screens show for `O=c1c(-c2ccc3c(c2)OCCO3)coc2cc(OC3OC(CO)C(O)C(O)C3O)ccc12` (stereo unspecified)?
hgDAF-12 ag: 17*; DAX1 inh-1: 4; SMARCA2 activ: 4; ssDAF-12 act: 0; hcDAF12 agonist: 5.8*; DAX1 inh-2: 1; hgDAF12 ag: 14*; LXR ag 2: 1

What do the screens show for `C[C@@H]1CN([C@@H](C)CO)C(=O)CCCn2cc(nn2)CO[C@H]1CN(C)C(=O)C1CCCCC1`?
hgDAF-12 ag: -1; DAX1 inh-1: 0; SMARCA2 activ: -3; ssDAF-12 act: -1; hcDAF12 agonist: 0

What do the screens show for `CC(C)(C)NC(=O)CSc1nnc(-c2ccncc2)n1Cc1ccccc1`?
hgDAF-12 ag: 14*; DAX1 inh-1: 0; SMARCA2 activ: 2; ssDAF-12 act: -1; hcDAF12 agonist: 0; DAX1 inh-2: 2; hgDAF12 ag: 1; LXR ag 2: 0

What do the screens show for `COc1ccc(Cn2ccc3ccc(-c4ccc5ccn(C(=O)c6cccc(OC)c6)c5c4)cc32)cc1`?
hgDAF-12 ag: 8; DAX1 inh-1: 0; SMARCA2 activ: 1; ssDAF-12 act: 0; hcDAF12 agonist: 1

How did Cc1c(C(=O)NCC2CCCO2)oc2ccc3c(c12)C(=O)CC(C)(C)O3 (stereo unspecified) do in these assays?
hgDAF-12 ag: 17*; DAX1 inh-1: 1; SMARCA2 activ: 4; ssDAF-12 act: 0; hcDAF12 agonist: 5; DAX1 inh-2: 0; hgDAF12 ag: 12*; LXR ag 2: 1

Results for Cc1ccc(S(=O)(=O)NC(=O)ON=Cc2ccc3c(c2)OCO3)cc1 ?
hgDAF-12 ag: 2; DAX1 inh-1: 1; SMARCA2 activ: -4; ssDAF-12 act: -1; hcDAF12 agonist: -3

Results for Cc1cccc(/C=C\c2nc3ccccc3c(=O)[nH]2)c1 ?
hgDAF-12 ag: 15*; DAX1 inh-1: 3.6*; SMARCA2 activ: 5; ssDAF-12 act: 0; hcDAF12 agonist: 5; DAX1 inh-2: 1; hgDAF12 ag: 21*; LXR ag 2: 1
